Test results published in publication PMC4336329 (PLoS ONE, 2015).
Out of some 310,000 compounds screened, about 14,000 (4.5%) showed an effect of 50% or more. Effects have a minus sign here. The full list was thinned out, with strong results kept by preference.

Target: human ether-à-go-go-related gene (hERG) potassium channel (human, UniProt Q12809)
Assay: primary screen, population patch clamp on CHO cells stably expressing hERG; higher = less effect of the substance
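Further: peak tail current of the secondary pulse compared with the same well before compound.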

Sequence of human ether-à-go-go-related gene (hERG) potassium channel (Q12809 whole entry, looked up): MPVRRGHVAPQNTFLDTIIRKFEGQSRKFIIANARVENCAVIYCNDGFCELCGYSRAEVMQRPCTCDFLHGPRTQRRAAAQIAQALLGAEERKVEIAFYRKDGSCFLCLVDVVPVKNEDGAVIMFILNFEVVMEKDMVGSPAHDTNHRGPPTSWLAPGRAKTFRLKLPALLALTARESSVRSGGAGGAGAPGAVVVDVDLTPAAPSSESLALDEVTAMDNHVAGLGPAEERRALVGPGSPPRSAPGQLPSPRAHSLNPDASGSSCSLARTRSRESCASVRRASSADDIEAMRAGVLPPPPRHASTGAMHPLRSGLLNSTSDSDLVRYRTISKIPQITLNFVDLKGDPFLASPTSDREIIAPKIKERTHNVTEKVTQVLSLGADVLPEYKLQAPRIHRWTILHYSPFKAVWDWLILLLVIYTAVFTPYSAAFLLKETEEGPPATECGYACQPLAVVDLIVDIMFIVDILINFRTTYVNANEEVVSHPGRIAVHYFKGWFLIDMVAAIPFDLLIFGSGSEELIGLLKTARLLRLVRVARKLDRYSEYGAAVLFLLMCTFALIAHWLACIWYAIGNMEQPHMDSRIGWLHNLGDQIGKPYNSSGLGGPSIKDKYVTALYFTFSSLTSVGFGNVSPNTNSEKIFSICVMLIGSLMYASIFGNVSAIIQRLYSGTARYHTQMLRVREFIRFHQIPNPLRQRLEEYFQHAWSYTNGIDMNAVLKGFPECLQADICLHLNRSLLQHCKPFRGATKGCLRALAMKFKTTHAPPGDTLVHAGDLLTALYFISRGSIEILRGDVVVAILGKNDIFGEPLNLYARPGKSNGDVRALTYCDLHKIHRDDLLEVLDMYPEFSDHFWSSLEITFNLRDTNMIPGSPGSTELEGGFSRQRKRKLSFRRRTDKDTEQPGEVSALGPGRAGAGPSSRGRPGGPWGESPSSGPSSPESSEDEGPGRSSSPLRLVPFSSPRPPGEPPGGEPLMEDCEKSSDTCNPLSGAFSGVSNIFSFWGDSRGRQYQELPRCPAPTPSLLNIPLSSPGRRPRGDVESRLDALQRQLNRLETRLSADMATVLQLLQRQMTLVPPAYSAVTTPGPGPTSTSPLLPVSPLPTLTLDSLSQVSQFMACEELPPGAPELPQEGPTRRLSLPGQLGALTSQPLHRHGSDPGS

| SMILES | hERG current change (%, negative = inhibition) at 10uM |
| --- | --- |
| CCC(C(=O)Nc1nccs1)c1ccccc1 (stereo not drawn) | 9.98% |
| O=c1oc2cc([N+](=O)[O-])ccc2nc1/C=C(\O)c1cccc(Br)c1 | 4.15% |
| COc1cc(C(=O)OC(C)CN2C(C)CCCC2C)cc(OC)c1OC.Cl (stereo not drawn) | -50.2% |
| Cc1ccc(C)c(N2CCN(CCCNC(=O)Cn3c(=O)c4cccn4c4cccnc43)CC2)c1 | -59.6% |
| CN1CCN(c2nc(Nc3ccc(O)cc3)nc3ccccc23)CC1.Cl | -34.9% |
| O=C(c1ccccc1)c1ccc(OC(=O)N2CCCC2)cc1 | -11% |
| Fc1cccc(Cl)c1CSc1nnc(CNc2ccccc2)o1 | -21.5% |
| NC(=O)C1CCN(c2nc(-c3ccccc3)nc3ccccc23)CC1 | -56% |
| COc1ccc(CNCCC(c2ccc(F)cc2)c2ccc(OC(C)C)cc2)cc1OC (stereo not drawn) | -73% |
| Nc1nc(NC(=O)/C=C\C(=O)O)nn1-c1ccccc1 | 27.8% |
| CN(c1ccccc1C(=O)N1CCCC1)S(C)(=O)=O | -9.73% |
| Cc1ccc(C(=O)N/C(=C/c2ccccc2)C(=O)NC(Cc2ccccc2)C(=O)O)cc1 (stereo not drawn) | 8.07% |
| Cc1ccc(-n2nc3c(c2NC(=O)c2ccco2)CS(=O)(=O)C3)cc1 | -25.7% |
| Cc1ccccc1CC(=O)NCC1CCCCC1 | 1.34% |
| COc1ccc(C(CCNCc2ccccc2)c2ccc(F)cc2)cc1 (stereo not drawn) | -66.7% |
| Cc1ccc(CNC(=O)CCC2CCCN(Cc3cccc4ncccc34)C2)o1 (stereo not drawn) | -22.4% |
| COc1ccc(N2CCN(CC(O)COc3ccc(C)cc3C)CC2)cc1.Cl (stereo not drawn) | -67.8% |
| O=C(Nc1cccc(S(=O)(=O)N2CCOCC2)c1)C(c1ccccc1)N1CCCCC1 (stereo not drawn) | -37.9% |
| COc1ccc(C(=O)Nc2ccccc2N2CCOCC2)cc1S(=O)(=O)N1CCOCC1 | -17.8% |
| CCOC(=O)c1ccc(NC(=O)NCCN2CCCCC2)cc1 | -31.6% |
| CS(=O)(=O)c1ccc2nc(NC(=O)c3ccc(N4CCCC4=O)cc3)sc2c1 | 13.3% |
| CC(C)C(=O)N1CCN(c2ccc(NC(=O)c3cccs3)cc2Cl)CC1 | -14.7% |

| SMILES | hERG current change (%, negative = inhibition) at 10uM |
| --- | --- |
| Cc1ccc(S(=O)(=O)N2CCN(S(=O)(=O)N3CCCCCC3)CC2)cc1 | 20.4% |
| Cc1cc(N2CCN(C)CC2)nc2ccc(NC(=S)NC3CC3)cc12 | 3.2% |
| COc1cc(C(=O)COC(=O)C2CCN(c3ccc(C(F)(F)F)cn3)CC2)ccc1OC(F)F | -59.1% |
| COc1ccc(-n2cc(CNCCCN3CCCC3=O)c(-c3ccccc3Cl)n2)cc1 | -60.9% |
| Cc1ccccc1NC(=O)c1cnn(-c2ccccc2)c1NC(=O)c1ccco1 | 0.329% |
| O=C(c1cccc(C(F)(F)F)c1)C1CCCN(Cc2ccc(OCCO)cc2)C1 (stereo not drawn) | -69.8% |
| S=C(NCc1ccco1)Nc1cccc(Cl)c1 | -6.16% |
| CC1(OC(=O)CCc2ccccc2)C(=O)C=C2C=C(c3ccc(C#N)cc3)N(CCc3ccccn3)C=C2C1=O (stereo not drawn) | -51.8% |
| Cc1cc(Br)c(S(=O)(=O)NCc2ccncc2)cc1C | 7.87% |
| CC1CCC2C(=O)N(c3ccc(NC4CCN(Cc5ccccc5)CC4)c([N+](=O)[O-])c3)C(=O)C2C1 (stereo not drawn) | -41.2% |
| COCCNC(=S)N1CCC(NC(=O)c2ccco2)CC1 | 15.7% |
| O=c1c2ccccc2cnn1Cc1n[nH]c(=S)n1-c1ccc(Cl)cc1 | 14.5% |
| CC(=O)Nc1nc(-c2ccccc2)nc(C)c1C(C)=O | -5.89% |
| COC(=O)Cc1c(CSc2ccccc2)oc2ccc(O)c(CN(C)C)c12 | -47.8% |
| Cc1ccc(S(=O)(=O)N(CCCN2CCCC2=O)Cc2cc3c(C)ccc(C)c3[nH]c2=O)cc1 | -64% |
| CCCCn1c(=N)n(CC(O)COc2cccc(C)c2)c2ccccc21.Cl (stereo not drawn) | -72.6% |
| CCn1cc(C(=O)N2CC(C)CC(C)C2)c(=O)c2cc(S(=O)(=O)N3CCCC3)ccc21 (stereo not drawn) | 6.81% |
| COc1ccc(CCNC(=O)C(C)OC(=O)c2nsc(Cl)c2Cl)cc1OC (stereo not drawn) | 12.4% |
| O=C(NCc1ccccn1)Nc1ccccc1F | 13.5% |
| Cc1ccc(-n2nc3ccc(NC(=O)/C=C/c4ccco4)cc3n2)cc1 | 7.32% |
| Cc1cccc(Cn2nc(C(C)(C)C)cc2C(=O)Nc2ccc(F)cc2)c1 | 14.8% |
| S=C(NCCN1CCOCC1)Nc1ccc(Cl)cc1 | 5.48% |

| SMILES | hERG current change (%, negative = inhibition) at 10uM |
| --- | --- |
| N#CC1=C(SCc2ccc(C#N)cc2)N=C(N)C(c2nc(-c3ccccc3)cs2)C12CCCCC2 (stereo not drawn) | 12.3% |
| Fc1ccc(CN2CC[C@H]3C=CCc4cccc(c43)C2)cc1 | -30.2% |
| OCCC1CN(Cc2cnc(-c3ccccc3)s2)CCN1CCc1ccccc1 (stereo not drawn) | -71.2% |
| CCc1nnc(NC(=O)CSc2nnc(-c3ccc(S(=O)(=O)N4CCCC4)cc3)n2CC)s1 | 8.86% |
| NS(=O)(=O)c1ccc(CCNC(=O)c2cccc([N+](=O)[O-])c2)cc1 | 11.2% |
| CCOC(=O)c1c(NC(=O)CNC2CCCCC2)sc(C)c1C | 10.3% |
| CCn1nc(C)c(CN2CCC(C(=O)Nc3cccc(-c4cccc(Cl)c4)c3)CC2)c1C | -65% |
| Cc1ccc(OCC(O)CN2CCN(c3ccccc3)CC2)cc1 (stereo not drawn) | -38.6% |
| CCOc1ccc2[nH]c(=O)c(CN(CCCN3CCOCC3)Cc3nnnn3Cc3ccc(OC)cc3)cc2c1 | -60.9% |
| O=[N+]([O-])c1cc(N=Nc2ccc3ccccc3c2)ccc1O | 12.8% |
| Cc1ccc(NS(=O)(=O)c2cccc(C(=O)N3CCN(C(=O)c4ccco4)CC3)c2)cc1 | -36.8% |
| CCCS(=O)(=O)N1CCN(Cc2ccc([N+](=O)[O-])cc2)CC1.O=C(O)C(=O)O | -51.9% |
| COCCn1c(SCC(=O)Nc2ccc(OC)cc2OC)nc2ccccc2c1=O | 10.5% |
| COc1ccc(CNC(=O)C2CCN(S(=O)(=O)c3ccc4c(c3)NC(=O)CO4)CC2)cc1 | 16.7% |
| COc1ccc(Nc2nc(-c3cccs3)cs2)c(OC)c1 | 4.09% |
| CCOc1ccc(Cl)cc1S(=O)(=O)NC1CCCC1 | -3.26% |
| CCOc1ccc(N2C(=O)CC(NCCc3ccncc3)C2=O)cc1 (stereo not drawn) | -5.67% |
| O=C(c1ccc(Cl)cc1)N1N=C(c2ccccn2)CC1(O)C(F)(F)F (stereo not drawn) | -13.6% |
| NNc1nc2sc3c(c2c(=O)[nH]1)CCc1ccccc1-3 | 7.46% |
| NC(=O)CSc1nnc(-c2ccccc2Br)n1-c1cccc(C(F)(F)F)c1 | -11.9% |
| CCCCOC(=O)c1ccc(NC(=O)/C=C/c2cccs2)cc1 | -17.1% |
| CCc1cc(=O)oc2cc(OCC(=O)NCCCN3CCOCC3)c(Cl)cc12 | 4.59% |

| SMILES | hERG current change (%, negative = inhibition) at 10uM |
| --- | --- |
| COc1ccc(C2(O)CN(c3ccccc3)C3=[N+]2CCS3)cc1OC.[Br-] (stereo not drawn) | 1.7% |
| COCCCNc1nc(-c2ccncc2)nc2ccccc12 | -15.5% |
| COc1cc(S(=O)(=O)N(Cc2ccccc2)Cc2ccccn2)ccc1-n1cnnn1 | 2.81% |
| CCc1ccccc1NC(=O)CN1CCN(C(=O)CNC(=O)Cc2cccc3ccccc23)CC1 | -59.6% |
| O=C(NC1CC1)c1ccc2c3c(cccc13)CC2 | -2.52% |
| CCCCn1nc(C(=O)N[C@@H](CCSC)c2nc3ccccc3[nH]2)c2ccccc2c1=O | -28.7% |
| Cc1ccc(S(=O)(=O)NCc2ccc(C(=O)N3CCN(c4ccccn4)CC3)cc2)cc1 | -33.6% |
| CC(OC(=O)c1ccccc1C(=O)N(C)c1ccccc1)C(=O)Nc1ccccc1[N+](=O)[O-] (stereo not drawn) | -45.5% |
| Cc1ccc(-n2c(SCC(=O)N3c4ccccc4Sc4ccccc43)nnc2-c2ccncc2)cc1 | -3.06% |
| COc1ccc(NC(=O)Cn2nnc(-c3ccccc3NC(=O)c3ccco3)n2)cc1 | -12.8% |
| COc1ccc(C(C)(C)C)cc1NC(=O)c1cccc(S(=O)(=O)N2CCN(C(C)=O)CC2)c1 | 11.5% |
| CCOc1ccc(C(=O)NC(=S)Nc2cccnc2)cc1[N+](=O)[O-] | -16.1% |
| Cn1c(=O)oc2cc(S(=O)(=O)CCC(=O)N3CCN(c4ccccc4F)CC3)ccc21 | 1.03% |
| Cc1cc(C)cc(NC(=O)CSc2ccc(-c3ccco3)nn2)c1 | -28.8% |
| CCS(=O)(=O)Nc1cccc(C2=NN(C(=O)c3ccco3)C(c3ccco3)C2)c1 (stereo not drawn) | -4.98% |
| CCC(C)NC(=S)Nc1ccc(C(=O)OC)cc1 (stereo not drawn) | 15% |
| O=C(CSC1=NS(=O)(=O)c2ccccc2N1)c1ccccc1 | -8.85% |
| CCOC(=O)Cc1ccc(NC(=O)c2ccccc2Br)cc1 | -7.9% |
| Cc1ccc(NC(=O)CSc2nnc(Cc3ccccc3)c(=O)[nH]2)c(C)c1 | -51.4% |
| CCCOC(c1ccccc1)(c1ccccc1)C(Oc1nc(C)cc(C)n1)C(=O)O (stereo not drawn) | 21.5% |
| CC(C)(Oc1ccc(Cl)cc1)C(=O)NC1CCCCC1 | 0.43% |
